Laboratory results reported in ChEMBL document CHEMBL1961873, “Compounds: GSK PKIS; Assays: Nanosyn kinase panel” (2012).

Experiments:
[1] = molecular target: Fibroblast growth factor receptor 4 (Homo sapiens) (UniProt P22455); settings: at 1 µM;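 also: reported figure is the averaged percent inhibition of FGFR4, from the GSK PKIS kinase screening panel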
[2] = molecular target: Tyrosine-protein kinase Fgr (Homo sapiens) (UniProt P09769); settings: at 0.1 µM
[3] = molecular target: Tyrosine-protein kinase Fgr (Homo sapiens) (UniProt P09769); settings: at 1 µM
[4] = molecular target: Vascular endothelial growth factor receptor 1 (Homo sapiens) (UniProt P17948); settings: at 0.1 µM
[5] = molecular target: Vascular endothelial growth factor receptor 1 (Homo sapiens) (UniProt P17948); settings: at 1 µM
[6] = molecular target: Receptor-type tyrosine-protein kinase FLT3 (Homo sapiens) (UniProt P36888); settings: at 0.1 µM
[7] = molecular target: Receptor-type tyrosine-protein kinase FLT3 (Homo sapiens) (UniProt P36888); settings: at 1 µM
[8] = test system: T1, Receptor-type tyrosine-protein kinase FLT3 (Homo sapiens), P36888 [D835Y]; settings: at 0.1 µM
T1 sequence (whole entry): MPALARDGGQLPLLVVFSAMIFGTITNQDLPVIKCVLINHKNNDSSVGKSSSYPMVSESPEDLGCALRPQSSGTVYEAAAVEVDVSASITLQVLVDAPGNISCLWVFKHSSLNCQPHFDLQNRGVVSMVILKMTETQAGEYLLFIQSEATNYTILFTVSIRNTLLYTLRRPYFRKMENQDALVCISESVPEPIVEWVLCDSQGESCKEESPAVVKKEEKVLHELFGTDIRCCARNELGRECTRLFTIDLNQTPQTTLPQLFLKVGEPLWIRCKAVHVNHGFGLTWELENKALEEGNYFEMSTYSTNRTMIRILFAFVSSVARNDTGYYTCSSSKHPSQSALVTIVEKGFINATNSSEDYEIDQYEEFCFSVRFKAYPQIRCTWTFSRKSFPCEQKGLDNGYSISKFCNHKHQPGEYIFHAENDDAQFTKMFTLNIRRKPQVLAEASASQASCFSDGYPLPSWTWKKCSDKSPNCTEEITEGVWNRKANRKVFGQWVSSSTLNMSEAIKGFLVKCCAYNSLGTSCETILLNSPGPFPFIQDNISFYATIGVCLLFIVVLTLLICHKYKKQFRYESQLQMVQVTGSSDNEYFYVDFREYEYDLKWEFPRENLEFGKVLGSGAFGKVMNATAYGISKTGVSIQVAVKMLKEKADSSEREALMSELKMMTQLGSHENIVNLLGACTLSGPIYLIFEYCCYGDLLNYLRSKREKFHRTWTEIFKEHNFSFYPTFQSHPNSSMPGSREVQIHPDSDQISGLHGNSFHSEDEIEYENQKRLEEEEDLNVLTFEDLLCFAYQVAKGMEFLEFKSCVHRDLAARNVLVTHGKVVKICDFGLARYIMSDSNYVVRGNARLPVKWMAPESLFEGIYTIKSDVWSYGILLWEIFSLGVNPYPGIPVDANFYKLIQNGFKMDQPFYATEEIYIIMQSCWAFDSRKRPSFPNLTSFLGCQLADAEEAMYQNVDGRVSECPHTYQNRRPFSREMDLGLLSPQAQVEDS

[9] = molecular target: Non-receptor tyrosine-protein kinase TYK2 (Homo sapiens) (UniProt P29597); settings: at 1 µM;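 also: values are mean percent inhibition of TYK2 kinase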
[10] = molecular target: T2, Tyrosine-protein kinase receptor TYRO3 (Homo sapiens) (UniProt Q06418); settings: at 0.1 µM;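 also: reported percentages are averaged inhibition values of TYRO3 kinase activity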
T2 sequence (whole entry): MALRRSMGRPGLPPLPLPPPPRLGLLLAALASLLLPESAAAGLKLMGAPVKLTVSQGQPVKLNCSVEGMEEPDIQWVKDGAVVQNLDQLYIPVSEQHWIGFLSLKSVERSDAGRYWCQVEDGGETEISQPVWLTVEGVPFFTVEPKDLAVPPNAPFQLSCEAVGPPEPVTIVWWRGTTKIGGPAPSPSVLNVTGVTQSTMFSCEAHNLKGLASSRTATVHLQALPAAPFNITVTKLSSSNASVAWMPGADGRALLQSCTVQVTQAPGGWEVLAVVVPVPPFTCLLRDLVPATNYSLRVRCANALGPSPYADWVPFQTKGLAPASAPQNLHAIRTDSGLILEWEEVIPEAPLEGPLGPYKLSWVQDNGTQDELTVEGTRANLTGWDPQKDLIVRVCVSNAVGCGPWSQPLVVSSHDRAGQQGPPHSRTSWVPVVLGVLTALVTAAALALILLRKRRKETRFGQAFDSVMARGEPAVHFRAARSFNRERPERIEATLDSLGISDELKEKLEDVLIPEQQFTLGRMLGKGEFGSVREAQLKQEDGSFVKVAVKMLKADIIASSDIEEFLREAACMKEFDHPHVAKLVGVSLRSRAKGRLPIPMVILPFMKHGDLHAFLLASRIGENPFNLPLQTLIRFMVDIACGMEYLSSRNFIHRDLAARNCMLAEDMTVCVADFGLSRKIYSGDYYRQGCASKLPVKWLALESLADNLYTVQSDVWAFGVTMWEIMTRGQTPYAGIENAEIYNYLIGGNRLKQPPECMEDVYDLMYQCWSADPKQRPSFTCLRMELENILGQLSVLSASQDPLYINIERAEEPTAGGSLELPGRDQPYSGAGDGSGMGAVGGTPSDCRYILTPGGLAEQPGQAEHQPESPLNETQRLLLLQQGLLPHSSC

Tyrosine-protein kinase Fgr (Homo sapiens), sequence (P09769 2-529 limits assumed): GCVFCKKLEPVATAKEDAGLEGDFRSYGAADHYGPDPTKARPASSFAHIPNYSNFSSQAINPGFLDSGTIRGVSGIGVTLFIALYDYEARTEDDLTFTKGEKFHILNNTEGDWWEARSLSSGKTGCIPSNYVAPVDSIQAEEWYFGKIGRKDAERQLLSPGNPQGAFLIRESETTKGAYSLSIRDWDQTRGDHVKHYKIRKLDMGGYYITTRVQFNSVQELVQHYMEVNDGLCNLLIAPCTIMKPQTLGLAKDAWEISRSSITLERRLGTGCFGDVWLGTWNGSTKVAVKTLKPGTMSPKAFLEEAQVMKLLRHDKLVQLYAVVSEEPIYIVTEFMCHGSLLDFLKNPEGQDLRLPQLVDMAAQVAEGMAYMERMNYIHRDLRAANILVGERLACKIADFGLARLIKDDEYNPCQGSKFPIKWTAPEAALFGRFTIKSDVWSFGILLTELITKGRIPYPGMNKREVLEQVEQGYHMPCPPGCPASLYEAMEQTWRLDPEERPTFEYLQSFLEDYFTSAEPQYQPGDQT
Non-receptor tyrosine-protein kinase TYK2 (Homo sapiens), sequence (P29597 whole entry): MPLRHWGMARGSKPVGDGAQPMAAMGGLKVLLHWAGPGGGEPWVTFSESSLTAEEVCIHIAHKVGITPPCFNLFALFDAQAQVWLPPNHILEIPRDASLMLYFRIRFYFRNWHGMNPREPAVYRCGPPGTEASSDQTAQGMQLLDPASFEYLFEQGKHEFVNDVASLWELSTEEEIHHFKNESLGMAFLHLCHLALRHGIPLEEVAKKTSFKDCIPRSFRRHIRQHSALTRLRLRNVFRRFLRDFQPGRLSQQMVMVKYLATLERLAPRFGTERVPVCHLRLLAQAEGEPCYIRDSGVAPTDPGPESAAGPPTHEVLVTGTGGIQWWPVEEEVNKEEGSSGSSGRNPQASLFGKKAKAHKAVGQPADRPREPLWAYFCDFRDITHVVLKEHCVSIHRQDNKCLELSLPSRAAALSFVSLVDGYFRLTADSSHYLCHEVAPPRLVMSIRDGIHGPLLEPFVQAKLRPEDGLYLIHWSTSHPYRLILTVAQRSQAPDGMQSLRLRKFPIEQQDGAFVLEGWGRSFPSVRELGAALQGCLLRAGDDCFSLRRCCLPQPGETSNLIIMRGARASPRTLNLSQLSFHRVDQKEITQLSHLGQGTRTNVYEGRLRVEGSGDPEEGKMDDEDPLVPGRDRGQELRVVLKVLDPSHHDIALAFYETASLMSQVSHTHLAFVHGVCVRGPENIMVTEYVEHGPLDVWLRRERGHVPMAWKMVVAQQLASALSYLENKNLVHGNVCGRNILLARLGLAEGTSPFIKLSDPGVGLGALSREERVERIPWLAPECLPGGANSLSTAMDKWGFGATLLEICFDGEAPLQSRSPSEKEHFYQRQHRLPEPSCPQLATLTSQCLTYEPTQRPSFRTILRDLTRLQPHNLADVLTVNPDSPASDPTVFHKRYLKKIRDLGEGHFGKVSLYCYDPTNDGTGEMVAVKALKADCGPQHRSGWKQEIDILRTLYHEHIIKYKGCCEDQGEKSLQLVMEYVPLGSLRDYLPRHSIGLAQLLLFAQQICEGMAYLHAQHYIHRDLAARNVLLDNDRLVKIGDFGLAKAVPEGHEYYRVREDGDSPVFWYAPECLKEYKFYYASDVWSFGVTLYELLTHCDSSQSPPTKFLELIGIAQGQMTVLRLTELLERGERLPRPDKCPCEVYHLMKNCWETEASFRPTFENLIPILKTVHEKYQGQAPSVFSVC
Vascular endothelial growth factor receptor 1 (Homo sapiens), sequence (P17948 whole entry): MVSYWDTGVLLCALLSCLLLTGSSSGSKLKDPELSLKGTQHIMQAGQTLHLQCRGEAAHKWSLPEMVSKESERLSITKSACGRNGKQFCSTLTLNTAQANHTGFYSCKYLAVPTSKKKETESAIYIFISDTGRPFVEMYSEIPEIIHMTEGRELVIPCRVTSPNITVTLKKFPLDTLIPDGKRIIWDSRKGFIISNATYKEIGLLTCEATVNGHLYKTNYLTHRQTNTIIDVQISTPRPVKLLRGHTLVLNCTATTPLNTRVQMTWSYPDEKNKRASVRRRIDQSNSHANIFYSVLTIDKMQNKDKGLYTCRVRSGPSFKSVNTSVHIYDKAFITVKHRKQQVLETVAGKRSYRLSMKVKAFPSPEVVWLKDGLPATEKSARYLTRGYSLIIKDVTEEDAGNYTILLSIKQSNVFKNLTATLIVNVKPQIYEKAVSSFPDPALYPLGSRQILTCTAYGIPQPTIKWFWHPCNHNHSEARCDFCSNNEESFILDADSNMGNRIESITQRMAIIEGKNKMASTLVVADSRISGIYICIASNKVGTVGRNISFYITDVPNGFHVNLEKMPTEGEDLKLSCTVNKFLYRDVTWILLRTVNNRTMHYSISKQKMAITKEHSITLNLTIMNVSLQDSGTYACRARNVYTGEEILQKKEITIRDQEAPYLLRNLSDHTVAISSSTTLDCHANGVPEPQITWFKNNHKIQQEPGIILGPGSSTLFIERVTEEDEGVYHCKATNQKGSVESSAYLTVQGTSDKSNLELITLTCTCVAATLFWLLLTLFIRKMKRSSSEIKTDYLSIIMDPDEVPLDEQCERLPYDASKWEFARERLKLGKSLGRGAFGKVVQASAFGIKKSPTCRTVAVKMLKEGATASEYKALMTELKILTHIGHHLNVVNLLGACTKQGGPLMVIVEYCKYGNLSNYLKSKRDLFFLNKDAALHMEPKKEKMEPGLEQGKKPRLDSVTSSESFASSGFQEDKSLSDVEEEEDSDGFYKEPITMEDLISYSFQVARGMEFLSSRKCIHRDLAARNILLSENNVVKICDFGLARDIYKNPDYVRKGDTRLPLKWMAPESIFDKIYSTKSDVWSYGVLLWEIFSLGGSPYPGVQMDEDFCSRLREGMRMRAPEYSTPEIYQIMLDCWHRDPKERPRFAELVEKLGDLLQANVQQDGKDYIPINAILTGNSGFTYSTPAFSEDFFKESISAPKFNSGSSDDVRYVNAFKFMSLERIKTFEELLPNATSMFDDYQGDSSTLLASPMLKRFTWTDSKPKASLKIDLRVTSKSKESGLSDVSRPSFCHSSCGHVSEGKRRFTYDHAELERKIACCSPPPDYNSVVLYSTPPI
Fibroblast growth factor receptor 4 (Homo sapiens), sequence (P22455 22-802 limits assumed): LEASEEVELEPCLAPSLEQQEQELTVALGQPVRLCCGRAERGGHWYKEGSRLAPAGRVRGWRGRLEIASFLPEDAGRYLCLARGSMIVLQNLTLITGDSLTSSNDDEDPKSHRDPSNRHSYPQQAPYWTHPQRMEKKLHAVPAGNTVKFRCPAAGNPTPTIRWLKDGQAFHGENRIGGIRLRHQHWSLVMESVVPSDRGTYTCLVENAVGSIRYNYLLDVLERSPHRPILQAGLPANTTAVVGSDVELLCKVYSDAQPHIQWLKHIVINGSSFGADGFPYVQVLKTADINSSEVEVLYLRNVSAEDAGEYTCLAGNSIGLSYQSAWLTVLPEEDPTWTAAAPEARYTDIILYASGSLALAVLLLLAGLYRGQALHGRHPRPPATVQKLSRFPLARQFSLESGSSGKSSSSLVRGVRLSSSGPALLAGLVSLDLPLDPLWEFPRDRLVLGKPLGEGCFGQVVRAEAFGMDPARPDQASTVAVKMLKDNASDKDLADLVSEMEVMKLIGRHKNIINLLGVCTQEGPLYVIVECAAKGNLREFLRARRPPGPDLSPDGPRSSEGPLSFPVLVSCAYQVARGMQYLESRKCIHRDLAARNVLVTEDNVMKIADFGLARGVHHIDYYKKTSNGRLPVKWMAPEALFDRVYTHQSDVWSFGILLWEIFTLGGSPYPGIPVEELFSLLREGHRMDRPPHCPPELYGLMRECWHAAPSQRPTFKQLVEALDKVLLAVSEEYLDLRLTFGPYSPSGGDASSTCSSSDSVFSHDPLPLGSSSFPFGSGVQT

SMILES: CC(C)(CO)CNC(=O)c1ccc2c(c1)/C(=N/Nc1ccc(S(N)(=O)=O)cc1)C(=O)N2
- inhibition [1]: -0.62%
- inhibition [2]: 3.82%
- inhibition [3]: 22.2%
- inhibition [4]: -1.72%
- inhibition [5]: 11.1%
- inhibition [6]: 0.08%
- inhibition [7]: 6.23%
- inhibition [8]: 1.72%
- inhibition [9]: 4.08%
- inhibition [10]: -0.65%

SMILES: [O-][S+]1CCN(Cc2ccc(-c3ccc4ncnc(Nc5ccc(OCc6cccc(F)c6)c(Cl)c5)c4c3)o2)CC1
- inhibition [1]: 0.31%
- inhibition [2]: 3.65%
- inhibition [3]: 6.21%
- inhibition [4]: 0.35%
- inhibition [5]: -0.47%
- inhibition [6]: 4.64%
- inhibition [7]: 5.03%
- inhibition [8]: 1.35%
- inhibition [9]: -4.3%
- inhibition [10]: 3.67%

SMILES: NS(=O)(=O)c1ccc(Nc2ncc(-c3ccccc3)o2)cc1
- inhibition [1]: 1.97%
- inhibition [2]: 2.45%
- inhibition [3]: 10.1%
- inhibition [4]: 4.95%
- inhibition [5]: 13.1%
- inhibition [6]: 35.3%
- inhibition [7]: 78.8%
- inhibition [8]: 8.41%
- inhibition [9]: 2.33%
- inhibition [10]: 3.59%

SMILES: CCNC(=O)O[C@H]1CN[C@H](C#Cc2cc3ncnc(Nc4ccc(OCc5cccc(F)c5)c(Cl)c4)c3s2)C1
- inhibition [1]: -0.06%
- inhibition [2]: 1.28%
- inhibition [3]: 1.88%
- inhibition [4]: 2.51%
- inhibition [5]: 1.26%
- inhibition [6]: 2.06%
- inhibition [7]: 2.34%
- inhibition [8]: 3.08%
- inhibition [9]: -3.06%
- inhibition [10]: 2.91%

SMILES: CCCN1CCC(c2ccc(Nc3nc(Nc4cc(F)ccc4C(N)=O)c4cc[nH]c4n3)c(OC)c2)CC1
- inhibition [1]: 12.4%
- inhibition [2]: 6.28%
- inhibition [3]: 7.49%
- inhibition [4]: 0.21%
- inhibition [5]: 0.37%
- inhibition [6]: 4.46%
- inhibition [7]: 20.3%
- inhibition [8]: 6.01%
- inhibition [9]: -2.78%
- inhibition [10]: 3.47%

SMILES: CC(=O)NCc1cccc(C#Cc2cncnc2Nc2ccc(OCc3cccc(F)c3)c(Cl)c2)c1
- inhibition [1]: -0.23%
- inhibition [2]: -0.22%
- inhibition [3]: 4.83%
- inhibition [4]: -0.55%
- inhibition [5]: 0.27%
- inhibition [6]: 0.26%
- inhibition [7]: -1.41%
- inhibition [8]: -0.58%
- inhibition [9]: 2.95%
- inhibition [10]: 1.2%

SMILES: CC1=C(C(=O)Nc2cc(Cl)c3[nH]ncc3c2)C(c2ccc(C(F)(F)F)cc2)CC(=O)N1 (stereo not given)
- inhibition [1]: 2.25%
- inhibition [2]: 2.78%
- inhibition [3]: 4.88%
- inhibition [4]: -0.55%
- inhibition [5]: -1.53%
- inhibition [6]: 1.66%
- inhibition [7]: 3.1%
- inhibition [8]: -4.83%
- inhibition [9]: -1.04%
- inhibition [10]: 3.7%

SMILES: Cc1ccc2c(-c3ccnc(Nc4ccccc4)n3)c(-c3ccc(F)cc3)nn2n1
- inhibition [1]: 1.8%
- inhibition [2]: 40.7%
- inhibition [3]: 78.4%
- inhibition [4]: 2.49%
- inhibition [5]: 22.1%
- inhibition [6]: 2.15%
- inhibition [7]: 4.21%
- inhibition [8]: 3.24%
- inhibition [9]: -1.64%
- inhibition [10]: 3.56%

SMILES: Fc1ccc(-c2nn3ncccc3c2-c2ccnc(Nc3ccc4c(c3)OCCO4)n2)cc1
- inhibition [1]: 3.32%
- inhibition [2]: 68.2%
- inhibition [3]: 84%
- inhibition [4]: 7.67%
- inhibition [5]: 30.8%
- inhibition [6]: 2.79%
- inhibition [7]: 6.52%
- inhibition [8]: -1.97%
- inhibition [9]: -3.36%
- inhibition [10]: 5.85%

SMILES: Clc1ccc(-c2nn3ncccc3c2-c2ccnc(Nc3ccccc3)n2)cc1
- inhibition [1]: 1.94%
- inhibition [2]: 25.1%
- inhibition [3]: 70.2%
- inhibition [4]: 4.39%
- inhibition [5]: 14.6%
- inhibition [6]: 0.8%
- inhibition [7]: 4.19%
- inhibition [8]: -2.63%
- inhibition [9]: -0.64%
- inhibition [10]: 1.14%

SMILES: CN1CCC(n2cnc(-c3ccc(F)cc3)c2-c2ccnc(Nc3ccccc3)n2)CC1
- inhibition [1]: 1.8%
- inhibition [2]: 11.5%
- inhibition [3]: 33.7%
- inhibition [4]: 0.12%
- inhibition [5]: 3.33%
- inhibition [6]: 0.8%
- inhibition [7]: 1.93%
- inhibition [8]: -1.9%
- inhibition [9]: 0.82%
- inhibition [10]: 2.41%

SMILES: CNC(=O)c1cc(-c2ccc(F)cc2)cc(-c2ccc(S(=O)(=O)N3CCCC3)cc2)c1N
- inhibition [1]: 0.22%
- inhibition [2]: 0.33%
- inhibition [3]: 2.93%
- inhibition [4]: 2.17%
- inhibition [5]: -0.47%
- inhibition [6]: 3.03%
- inhibition [7]: 1.85%
- inhibition [8]: -1.38%
- inhibition [9]: -1.28%
- inhibition [10]: 1.59%

SMILES: Fc1ccc(-c2nn3ccccc3c2-c2ccncc2)cc1
- inhibition [1]: 2.03%
- inhibition [2]: -0.1%
- inhibition [3]: 6.02%
- inhibition [4]: 1.98%
- inhibition [5]: 2.63%
- inhibition [6]: -0.06%
- inhibition [7]: 2.86%
- inhibition [8]: -0.98%
- inhibition [9]: -0.08%
- inhibition [10]: 0.22%

SMILES: O=C(Nc1n[nH]c2cc(-c3ccc(F)cc3)ccc12)C1CC1
- inhibition [1]: 1.06%
- inhibition [2]: 1.35%
- inhibition [3]: 9.07%
- inhibition [4]: -0.63%
- inhibition [5]: 0.79%
- inhibition [6]: 1.99%
- inhibition [7]: 3.69%
- inhibition [8]: -0.06%
- inhibition [9]: -3.58%
- inhibition [10]: 4%

SMILES: COc1ccc2c(-c3ccnc(Nc4cccc(OC(F)(F)F)c4)n3)cnn2n1
- inhibition [1]: 0.68%
- inhibition [2]: 5.29%
- inhibition [3]: 7.16%
- inhibition [4]: 1.57%
- inhibition [5]: 7.39%
- inhibition [6]: 3.4%
- inhibition [7]: 14.3%
- inhibition [8]: 3.59%
- inhibition [9]: -2.09%
- inhibition [10]: 4.51%

SMILES: Cc1cccc(Nc2ncc(-c3ccccc3)o2)c1
- inhibition [1]: 1.36%
- inhibition [2]: 2.72%
- inhibition [3]: 9.59%
- inhibition [4]: 1.05%
- inhibition [5]: 11%
- inhibition [6]: 39.8%
- inhibition [7]: 81%
- inhibition [8]: -4.74%
- inhibition [9]: -4.11%
- inhibition [10]: 1.56%

SMILES: COc1cccc(-n2ncc3c(N/N=C/c4ccc(F)cc4)ncnc32)c1
- inhibition [1]: 2.78%
- inhibition [2]: 11.4%
- inhibition [3]: 29.7%
- inhibition [4]: 2.07%
- inhibition [5]: 3.41%
- inhibition [6]: 3.58%
- inhibition [7]: 7.87%
- inhibition [8]: 0.24%
- inhibition [9]: -1.74%
- inhibition [10]: 5%
